As usually defined, the cell viability is a read-out of living cells in per cent, often relative to untreated cells.

Drawing on the supplement of paper PMC8699584, this text covers cell viability for 19 compounds.

Assay [1] concerns Molm13. Kind of assay: cell viability relative to DMSO control (bortezomib = 0%); higher = less growth inhibition. Particulars: 10 nM; 72 h. An outline of the steps:
(§1)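 In duplicate runs, a library of 679 approved and investigational compounds in 384-well plates received acute myeloid leukemia cells at 1000 cells per well in 50 µL, with each compound at a single 10 nM dose for 72 h. CellTiter-Glo luminescence, read on an EnVision reader, served as the viability measure. Each plate was normalized by linear regression between DMSO-treated cells (100%) and positive-control-treated cells (0%).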

The subject of assay [2] is Mv4-11. Described as above. The note with it: 10 nM; 72 h. The essentials: as §1

± gives the standard deviation of the averaged measurements.

Consider `N[C@@H]1CCCN(c2c(/C=C3\SC(=O)NC3=O)cccc2-c2ccccc2)C1`, for which the figures for the cell viability in assay [1] and in assay [2] were 103 ± 1.3% and 125 ± 9.2%, respectively.
With `Cc1ccc2c(Nc3ccc(Cl)cc3)nccc2c1Nc1ncccc1-c1ncnc2nc[nH]c12` [B-Raf inhibitor 1], the cell viability in assay [1] amounted to 98.9 ± 11%; in assay [2], 107.5 ± 0.62%.
Consider `Cn1c(=O)n(-c2ccc(C(C)(C)C#N)cc2)c2c3cc(-c4cnc5ccccc5c4)ccc3ncc21`, for which the cell viability was found to be 107 ± 2.7% in assay [1] and 109 ± 15% in assay [2].
`C[C@H]1[C@H](C)CC[C@]2(C(=O)O)CC[C@]3(C)C(=CC[C@@H]4[C@@]5(C)C[C@@H](O)[C@H](O)C(C)(C)[C@@H]5CC[C@]43C)[C@H]12` [Corosolic acid]: the cell viability in assay [1] was determined as 113 ± 26%; in assay [2], 106 ± 11%.
Regarding `CN1CCN(Cc2ccc(-c3cnc4[nH]cc(-c5ccc6[nH]ccc6c5)c4c3)cc2)CC1`, the cell viability in assay [1] came to 109 ± 33%; in assay [2], 121 ± 31%.
In the case of `CCN1CCN(Cc2ccc(C(=O)Nc3ccc(C)c(Oc4ccc5c(c4)CC(=O)N5)c3)cc2C(F)(F)F)CC1`, the results for the cell viability in assay [1] and in assay [2] were 110 ± 13% and 114 ± 6.1%, respectively.
For `COc1cc(Nc2ncc(F)c(Nc3ccc4c(n3)N(COP(=O)(O)O)C(=O)C(C)(C)O4)n2)cc(OC)c1OC` [R788 (Fostamatinib) Disodium], the cell viability in assay [1] turned out to be 92 ± 3.9%; in assay [2], 96.4 ± 10%.
Consider `Cc1cc(C)c(/C=C2\C(=O)Nc3ccccc32)[nH]1` [Semaxanib (SU5416)], for which the cell viability in assay [1] came out at 82.4 ± 11%; in assay [2], 98 ± 16%.
Consider `C=CC(=O)Nc1cccc(C)c1Nc1ncc2cc(-c3c(Cl)c(OC)cc(OC)c3Cl)ccc2n1`, for which the cell viability is 112 ± 22% in assay [1] and 112 ± 1.2% in assay [2].
For the compound `O=C1Nc2ccc(CN3C(=O)CSC3=O)cc2/C1=C/c1cc(CN2CCOCC2)c[nH]1`, the values for the cell viability in assay [1] and in assay [2] were 92.3 ± 7.1% and 110 ± 8.4%, respectively.
Regarding `FC(F)(F)c1ccc(CNc2ccc(Cc3c[nH]c4ncc(Cl)cc34)cn2)cn1`, the cell viability came to 89.207 ± 0.064% in assay [1] and 105 ± 16% in assay [2].
Turning to `CCc1cc(-c2n[nH]c(C)c2-c2ccc3c(c2)OCCO3)c(O)cc1O`, the cell viability in assay [1] is 102 ± 20%; in assay [2], 94.9 ± 12%.
`CS(=O)(=O)N1CCN(Cc2cc3nc(-c4cccc5[nH]ncc45)nc(N4CCOCC4)c3s2)CC1`: the cell viability in assay [1] was determined as 89.9 ± 12%; in assay [2] it was 106.7 ± 0.54%.
For the compound `CC(C)[C@H](CO)Nc1nc(Nc2cccc(Cl)c2)c2ncn(C(C)C)c2n1` [Purvalanol A], the cell viability came to 102 ± 7.3% in assay [1] and 106 ± 12% in assay [2].
Turning to `CO[C@@H]1[C@H](N(C)C(=O)c2ccccc2)C[C@H]2O[C@]1(C)n1c3ccccc3c3c4c(c5c6ccccc6n2c5c31)C(=O)NC4` [PKC-412(Midostaurin)], the values for the cell viability in assay [1] and in assay [2] were 95.04 ± 0.94% and 89 ± 22%, respectively.
For `Clc1cnccn1` [2-Chloropyrazine] the same measures were 113 ± 6.1% and 94.5 ± 27%.
On to `CC(C)(C#N)c1ccc(N2C(=O)OCc3cnc4ccc(-c5cnc6ccccc6c5)cc4c32)cc1`, for which the cell viability in assay [1] turned out to be 93.6 ± 11%; in assay [2] it was 102 ± 9.2%.
For `COc1cc(N2CCOCC2)ccc1Nc1ncc(Cl)c(Nc2ccccc2NS(C)(=O)=O)n1` the same measures were 108 ± 10% and 111 ± 24%.
For `CS(=O)(=O)CCNCc1ccc(-c2ccc3ncnc(Nc4ccc(OCc5cccc(F)c5)c(Cl)c4)c3c2)o1` [Lapatinib ditosylate monohydrate] the same measures were 137 ± 32% and 108 ± 17%.
